For eight compounds, growth results are on record in PubChem BioAssay (NCI).

Assay in all cases: NCI-60 one-dose screen, 48 h (100 = growth as untreated, 0 = no growth, -100 = all killed)
One assay has as its system HCT-15 colon. The note with it: 10 µM unless noted.
A further assay concerns HT29 colon. The following applies: 10 µM unless noted.
The test system of a further assay is SNB-75 CNS. The note with it: 10 µM unless noted.
The test system of the next assay is SNB-19 CNS. The note with it: 10 µM unless noted.
A further assay deals with U251 CNS. The note with it: 10 µM unless noted.
The next assay relates to PC-3 prostate. The note with it: 10 µM unless noted.
In another assay the test system is SK-MEL-5 melanoma. The note with it: 10 µM unless noted.
For a further assay, the system named is UACC-62 melanoma. The note with it: 10 µM unless noted.
The subject of a further assay is LOX IMVI melanoma. The following applies: 10 µM unless noted.
In another assay the test system is SK-MEL-28 melanoma. The note with it: 10 µM unless noted.
The test system of a further assay is EKVX NSCLC. The following applies: 10 µM unless noted.
The subject of the next assay is SN12C renal. The following applies: 10 µM unless noted.
A further assay has as its system UO-31 renal. The note with it: 10 µM unless noted.
The test system of a further assay is TK-10 renal. The following applies: 10 µM unless noted.
The next assay deals with ACHN renal. The following applies: 10 µM unless noted.
For the next assay, the system named is CAKI-1 renal. The note with it: 10 µM.
The next assay has as its system A498 renal. The note with it: 10 µM unless noted.
The next assay relates to CCRF-CEM leukemia. The following applies: 10 µM unless noted.
The test system of a further assay is MOLT-4 leukemia. The note with it: 10 µM unless noted.
The subject of the next assay is SK-MEL-2 melanoma. The following applies: 10 µM unless noted.

The panel holds about 83,000 compounds, 20% with a hit somewhere; the sample as a whole holds those more often.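 Each cell line was grown in a 96-well plate and treated with one concentration of compound for 48 hours. Values below 10 were considered active.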 Unmarked numbers belong to inactive results. Calls of active or inactive are those of the source.

On to `COc1ccc([C@H]2[C@H](O)C(=O)N2c2cc(OC)c(OC)c(OC)c2)cc1`, for which the growth is 9.24% (active) with HCT-15 colon; -2.31% (active) in the assay with HT29 colon; 49.6% with SNB-75 CNS; 29% in the assay on SNB-19 CNS; 8.04% (active) in the assay with U251 CNS; 13.9% in the assay on PC-3 prostate. Moreover, the growth is 0.112% (active) in the assay on SK-MEL-5 melanoma; 20.6% with UACC-62 melanoma; 15.1% in the assay with LOX IMVI melanoma; 62.8% with SK-MEL-28 melanoma; 44.4% in the assay with EKVX NSCLC; 20.3% with SN12C renal. The growth in the assay on UO-31 renal was 32.4%; in the assay with TK-10 renal, 69.8%; in the assay on ACHN renal, 26.8%; in the assay on CAKI-1 renal it was 28.4%; with A498 renal it was -17.5% (active); with CCRF-CEM leukemia, 26.7%.

Take `C/C(=C(/c1ccc(O)cc1)c1ccc(OCCN(C)C)cc1)c1ccc(Cl)cc1`: the growth in the assay on HCT-15 colon was -26.8% (active); in the assay on HT29 colon it was -51.3% (active); in the assay on SNB-75 CNS, 63.8%; in the assay with SNB-19 CNS, 59.7%; in the assay on U251 CNS, 35.3%; in the assay with PC-3 prostate it was 52.1%. The growth is 42.9% with SK-MEL-5 melanoma; -27.3% (active) in the assay on UACC-62 melanoma; -22.2% (active) with LOX IMVI melanoma; -74.1% (active) in the assay with SK-MEL-28 melanoma; 61.4% with EKVX NSCLC; 59.1% with SN12C renal. The growth is 50.6% in the assay on UO-31 renal; 85% in the assay with TK-10 renal; 32.8% in the assay with ACHN renal; 36.2% in the assay on CAKI-1 renal; 70.2% with A498 renal; 53% in the assay on CCRF-CEM leukemia. Besides, the growth in the assay with MOLT-4 leukemia was 11.9%.

For the compound `Cc1cc(=O)n2nc(-c3c[nH]c4ccccc34)sc2n1`, the growth in the assay on HCT-15 colon was 93.5%; in the assay on HT29 colon it was 107%; with SNB-75 CNS, 99.8%; in the assay with SNB-19 CNS, 97.3%; in the assay with U251 CNS, 94.2%; in the assay on PC-3 prostate, 98.3%. Besides, the growth in the assay on SK-MEL-5 melanoma is 98.5%; in the assay with UACC-62 melanoma it was 92%; in the assay on LOX IMVI melanoma, 95.7%; in the assay on SK-MEL-28 melanoma it was 96.5%; with EKVX NSCLC it was 95.3%; in the assay with SN12C renal, 94.5%. Also, the growth with UO-31 renal is 82.1%; in the assay with TK-10 renal, 128%; in the assay with ACHN renal it was 96.1%; in the assay on CAKI-1 renal, 99.8%; in the assay with CCRF-CEM leukemia, 115%.

Take `Cn1cc(-c2nn3cc(-c4cccnc4)nc3s2)c2ccccc21`: the growth in the assay on HCT-15 colon was 12.5%; in the assay with HT29 colon it was 11.2%; in the assay on SNB-75 CNS it was 31.4%; in the assay with SNB-19 CNS it was 42.6%; in the assay with U251 CNS it was 26.6%; in the assay with PC-3 prostate, 35.8%. Moreover, the growth was 11.1% with SK-MEL-5 melanoma; 31.1% in the assay with UACC-62 melanoma; 37.9% with LOX IMVI melanoma; 50.7% with SK-MEL-28 melanoma; 43.8% in the assay on EKVX NSCLC; 33.4% with SN12C renal. Moreover, the growth in the assay with UO-31 renal was 32.2%; in the assay on TK-10 renal it was 80.5%; with ACHN renal it was 48.1%; in the assay with CAKI-1 renal it was 43.5%; in the assay with A498 renal, 36.6%; with CCRF-CEM leukemia, 38%.

In the case of `O=S(=O)(NC1CC2CCC1C2)c1ccc2c(c1)C(=NO)c1cc(S(=O)(=O)NC3CC4CCC3C4)ccc1-2` (stereo unspecified), the growth is 31.2% with HCT-15 colon; 22.3% in the assay on HT29 colon; 37.2% with SNB-75 CNS; 63.3% with SNB-19 CNS; -64.2% (active) in the assay with U251 CNS; 59.2% in the assay on PC-3 prostate. In addition, the growth with SK-MEL-5 melanoma was 93%; with UACC-62 melanoma it was 71%; in the assay on LOX IMVI melanoma, -90.5% (active); with SK-MEL-28 melanoma it was 92.3%; with SK-MEL-2 melanoma it was 98.1%; in the assay on SN12C renal, 34.6%. In addition, the growth is -93% (active) in the assay on UO-31 renal; 95.6% in the assay with TK-10 renal; -95.4% (active) in the assay with ACHN renal; -97.5% (active) with CAKI-1 renal; 89.4% in the assay with A498 renal; -18.8% (active) in the assay with CCRF-CEM leukemia. Moreover, the growth with MOLT-4 leukemia is 47.1%.

For the compound `Cc1ccccc1/C=C/c1nn2c(-c3ccoc3C)nnc2s1`, the growth with HCT-15 colon was 97.9%; with HT29 colon, 97.7%; in the assay on SNB-75 CNS, 111%; in the assay on SNB-19 CNS, 90.8%; with U251 CNS it was 97.6%; in the assay on PC-3 prostate it was 99.4%. Moreover, the growth in the assay on SK-MEL-5 melanoma was 98.4%; in the assay on UACC-62 melanoma, 88%; with LOX IMVI melanoma, 101%; with SK-MEL-28 melanoma, 94.9%; with EKVX NSCLC it was 100%; in the assay on SN12C renal it was 101%. The growth in the assay with UO-31 renal is 85.4%; in the assay on TK-10 renal it was 95.5%; in the assay on ACHN renal, 102%; with CAKI-1 renal, 89.8%; in the assay on A498 renal it was 89.5%; in the assay on CCRF-CEM leukemia it was 108%.

In the case of `COc1ccc2c(c1)c(-c1nn3c(=O)cc(-c4ccccc4)nc3s1)cn2C`, the growth in the assay with HCT-15 colon is 34.7%; in the assay with HT29 colon, 10.5%; in the assay with SNB-75 CNS, 14.9%; in the assay with SNB-19 CNS, 39.1%; with U251 CNS, 26.8%; in the assay with PC-3 prostate it was 32.4%. The growth with SK-MEL-5 melanoma is 38.7%; with UACC-62 melanoma, 24.2%; in the assay with LOX IMVI melanoma, 37.9%; in the assay with SK-MEL-28 melanoma, 51.5%; in the assay on EKVX NSCLC, 85.3%; in the assay with SN12C renal, 45.2%. Besides, the growth with UO-31 renal was 38.1%; with TK-10 renal it was 64.1%; in the assay on ACHN renal, 44.3%; in the assay on CAKI-1 renal it was 46.6%; with A498 renal it was 4.32% (active); in the assay with CCRF-CEM leukemia, 34.7%.

With `C=CCn1c(SCC(=O)Nc2ccc(OC)cc2)nnc1-c1ccc(Cl)cc1`, the growth was 73.7% in the assay with HCT-15 colon; 105% in the assay with HT29 colon; 97.4% with SNB-75 CNS; 91.7% in the assay with SNB-19 CNS; 105% in the assay with U251 CNS; 95.1% in the assay with PC-3 prostate. In addition, the growth is 96.4% with SK-MEL-5 melanoma; 81.5% in the assay with UACC-62 melanoma; 93.8% in the assay on LOX IMVI melanoma; 92.5% with SK-MEL-28 melanoma; 92.5% in the assay with EKVX NSCLC; 92.7% with SN12C renal. For the same compound, the growth is 73.5% in the assay with UO-31 renal; 97.9% in the assay with TK-10 renal; 92.8% with ACHN renal; 84.6% in the assay on CAKI-1 renal; 98.2% in the assay on A498 renal; 117% in the assay with CCRF-CEM leukemia. In the assay on MOLT-4 leukemia, the growth was 84.2%.
